Hedgehog inh – Hedgehog pathway signaling inhibitors, primary screen, luminescence, Shh-LIGHT2 cells, Gli-luciferase | 2.1% of 22,000 active | Shh-LIGHT2 Gli-luciferase reporter, 30 h | inhibition, % (no concentration beside the values);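 active means mean inhibition across valid replicates above about 65%, limit read from the data; inconclusive means mean under the limit, yet half or more replicates past it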;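 further: pathway switched on by Shh-conditioned medium diluted 1 in 25 in low serum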
MITF inhib – inhibitors of MITF, primary screen, MITF inhibitor project, cell-based, luminescence | inhibition, % (test concentration not listed) | 0.28% of 37,000 active | TRPM1 promoter luciferase, 24 h | AID 2240, 2010; in the data active means inhibition above about 85%; inconclusive means no clear call, values can overlap the other calls; inactive means below about 68%;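 further: human melanocyte line stably carrying TRPM1 promoter luciferase reporter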
NOMO-1 viab – NOMO-1 AML cell viability reduction, primary screen, STK33 inhibitor project, CellTiter-Glo luminescence | NOMO-1 AML viability, 72 h | inhibition, % (concentration not given with the values) | AID 2330, 2010 | 7.5% of 37,000 active; in the data active means inhibition above about 80%; inconclusive means no clear call, values can overlap the other calls
* = called active by the depositor; ? = inconclusive; · = not tested or not shown. An excerpt weighted towards active compounds, which were near 7.8% of everything screened.

SMILES	Hedgehog inh	MITF inhib	NOMO-1 viab
COc1cc([C@H]2OC[C@H]3[C@@H]2CO[C@H]3c2cc(OC)c(OC)c(OC)c2)cc(OC)c1OC	15.8	·	·
Cc1cc(O)c2c(c1)C(=O)c1cc(OC3OC(COC(=O)CC(=O)O)C(O)C(O)C3O)cc(O)c1C2=O (stereo unspecified)	-11.2	9.2	-4.3
Cc1cc(OCC(=O)Nc2ccc3oc(-c4ccncc4)nc3c2)cc(C)c1Cl	·	-0.4	14.9
COc1cc(/C=C/C=O)cc(OC)c1OC	-48.7	2.0	13.0
Cc1cc(C)c2nc(-c3ccccn3)cc(C(=O)NCc3ccc(S(N)(=O)=O)cc3)c2c1	·	27.8	112.5*
C[C@H]1CN([C@@H](C)CO)C(=O)c2cccc(NC(=O)NC3CCCCC3)c2O[C@H]1CN(C)Cc1ccccc1	-7.1	29.9	12.7
COc1ccc(NC(=O)CSc2nc3c(cc2C#N)CCCCC3)cc1	·	2.0	10.1
C[C@H](CO)N1C[C@H](C)[C@@H](CN(C)Cc2ccc(C(F)(F)F)cc2)Oc2ccc(NC(=O)Nc3ccccc3)cc2C1=O	-17.4	6.9	63.2
C[C@@H]1CN([C@@H](C)CO)C(=O)c2cc(NC(=O)Nc3ccc(C(F)(F)F)cc3)ccc2O[C@@H]1CN(C)S(=O)(=O)c1ccccc1	?	80.2	89.9*
N=c1oc2ccccc2cc1C(=O)Nc1ccc(F)cc1	·	44.0	119.9*
CSc1cccc(NC(=O)c2cc3c(ccc4ccccc43)o2)c1	-102.4	-19.5	19.6
CCC(C)[C@H]1C(=O)O[C@H](C(C)C)C(=O)N(C)[C@@H](C(C)C)C(=O)O[C@H](C(C)C)C(=O)N(C)[C@@H](C(C)C)C(=O)O[C@H](CC(C)C)C(=O)N1C (stereo partly specified)	106.0*	77.9	119.4*
COc1ccc(S(=O)(=O)Nc2ccc3c(c2)C(=O)N([C@H](C)CO)C[C@H](C)[C@@H](CN(C)Cc2ccc(Oc4ccccc4)cc2)O3)cc1	36.8	6.0	66.3
O=C(/C=C/S(=O)(=O)c1ccc(Cl)cc1)c1ccc(F)cc1	38.8	9.6	120.4*
C[C@@H]1CN([C@H](C)CO)C(=O)Cc2cc(N(C)C)ccc2O[C@H]1CN(C)Cc1ccc(C(=O)Nc2ccccc2N)cc1	·	32.5	126.9*
C[C@@H]1C[C@H]2[C@@H]3CCC4=CC(=O)C=C[C@]4(C)[C@@]3(Cl)[C@@H](O)C[C@]2(C)[C@@]1(OC(=O)c1ccco1)C(=O)CCl	22.8	-2.0	113.7*
CC(C)N(Cc1nc(-c2ccccc2Cl)no1)S(=O)(=O)c1ccc([N+](=O)[O-])cc1	·	21.9	12.5
Cc1noc(C)c1NC(=O)Nc1ccc2c(c1)CC(=O)N([C@@H](C)CO)C[C@H](C)[C@H](CN(C)Cc1ccc(Oc3ccccc3)cc1)O2	28.8	0.2	99.6*
NC(=O)CSc1oc(-c2ccc(F)cc2)nc1S(=O)(=O)c1ccc(Cl)cc1	·	16.9	22.9
COc1ccccc1OCc1nc(-c2ccccc2)cs1	-35.1	-12.3	33.5
COc1ccc(C)cc1NC(=O)CN1C(=O)c2cccc3cccc1c23	·	39.5	57.2
C[C@@H]1CN([C@@H](C)CO)C(=O)c2cccc(NC(=O)Nc3ccc(F)cc3)c2O[C@H]1CN(C)Cc1ccc2c(c1)OCO2	-33.7	38.2	113.2*
C[C@H](CO)N1C[C@H](C)[C@H](CN(C)Cc2ccc(C(=O)Nc3ccccc3N)cc2)Oc2c(cccc2N(C)C)C1=O	·	24.1	124.4*
O=C(Nc1cc(C(F)(F)F)ccc1Cl)C(Cc1ccccc1)N1C(=O)C2C3C=CC(C4CC34)C2C1=O (stereo unspecified)	·	21.1	51.5
CCN1C2=C(C(=O)CC(C)(C)C2)C(c2ccc(OC)cc2)C2=C1CC(C)(C)CC2=O	4.5	-1.7	51.2
SMILES	Hedgehog inh	MITF inhib	NOMO-1 viab
C[C@@H]1CCCCO[C@@H](CN(C)C(=O)Nc2ccc(C(F)(F)F)cc2)[C@@H](C)CN([C@H](C)CO)C(=O)c2cc(NS(=O)(=O)c3ccc(Cl)cc3)ccc2O1	119.2*	43.9	?
C[C@@H]1CN([C@@H](C)CO)C(=O)c2cc(NS(=O)(=O)c3ccccc3)ccc2O[C@H]1CN(C)Cc1ccc(Oc2ccccc2)cc1	·	25.6	?
Cc1cc(C(=O)Nc2cccc3c2O[C@H](CN(C)Cc2ccc(Oc4ccccc4)cc2)[C@H](C)CN([C@H](C)CO)C3=O)n(C)n1	4.1	-11.3	18.6
COc1ccccc1N(Cc1cc2ccc(C)cc2[nH]c1=O)S(=O)(=O)c1ccccc1	·	18.7	107.5*
NC(=O)C1CC(=O)N(c2ccc(OCC(=O)Nc3cc(Cl)cc(Cl)c3)cc2)C1 (stereo unspecified)	·	-13.7	29.6
CCn1c(SCc2nc3ccccc3c(=O)[nH]2)nnc1-c1ccccc1Br	·	47.5	3.5
COc1ccc(OC)c(NC(=O)COc2ccc(C(=O)Nc3ccc(Cl)cc3)cc2)c1	·	4.2	8.0
Cc1ccc(Oc2ncccc2NC(=O)C(=S)NCc2ccccc2)c2c1CCC2	41.2	6.8	40.0
C[C@H]1CN([C@@H](C)CO)C(=O)c2cccc(NC(=O)CCCCCC(=O)Nc3ccccc3N)c2O[C@H]1CN(C)CC1CC1	·	-16.0	12.7
O=C1/C(=C/c2c[nH]c3ccccc23)CSc2ccccc21	·	-8.1	113.2*
C[C@@H]1CN([C@H](C)CO)C(=O)c2cccc(NC(=O)Nc3ccc(F)cc3)c2O[C@@H]1CN(C)Cc1ccc2c(c1)OCO2	7.6	-26.4	8.7
COC(=O)CSc1nnc(-c2sc3ccccc3c2Cl)n1-c1ccccc1	·	-9.7	29.5
CC1(C)CC[C@]2(C(=O)O)CC[C@]3(C)C(=CCC4[C@@]5(C)CC[C@H](O[C@@H]6O[C@H](CO)[C@@H](O)[C@H](O)[C@H]6O)[C@@](C)(CO)C5CC[C@]43C)[C@@H]2C1 (stereo partly specified)	88.5*	·	·
Cc1ccc(OCC(=O)Nc2cccc3ncccc23)c(C)c1	·	-29.9	35.8
O=C(CSc1ncn[nH]1)c1c[nH]c2ccccc12	·	-33.8	18.7

Assay outcomes (PubChem)
